These results are taken from PubChem BioAssay AID434947 (Broad Institute, 2010).

The term EC50 denotes the concentration at which the effect is half-maximal.

About 15 (0.7%) of roughly 2,200 compounds were called active. This is one part of a sample in which actives are shown more often than they occur.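 The calls were made as follows: active = fitted half-maximal concentration for loss of luminescence signal no more than a set limit of log units above the top tested concentration; inconclusive = flat fit with 30 to 70% signal loss, or invalid fit; inactive = half-maximal concentration above that set limit.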 Some results are limits rather than exact numbers.

The assay is described as follows: inhibitors of ADP-Glo detection reagents, dose response, artefact control for GSK3beta inhibitor project, biochemical, luminescence, cell-free, homogeneous (AID 434947).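 Also: kinase-free counter screen of ADP-Glo detection reagents for GSK3beta hits.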 As to conditions: 5 uM ADP. Background: ADP-Glo turns the ADP formed in a reaction into a luminescent signal.
Take `CS(=O)(=O)N(CCc1ccccc1)CC(=O)N1CCN(c2ccccc2F)CC1`: the EC50 was > 30 µM (inactive). In the case of `COc1ccccc1Nc1nc(N(C)c2ccccc2)nc(N)c1[N+](=O)[O-]` it was > 30 µM (inactive); in that of `COc1ccc(NC(=O)c2sc(SC)nc2N)cc1`, > 30 µM (inactive); in that of `O=C1Nc2cc(C(=O)NCCCN3CCOCC3)ccc2S/C1=C/c1ccccc1F`, > 30 µM (inactive). To `c1ccc(CNc2nc(-c3cccnc3)nc3ccccc23)cc1` belongs > 30 µM (inactive); to `COc1cccc(/C=N/Nc2cc(Cl)nc(C)n2)c1O`, > 30 µM (inactive). To `N/C(Cc1nc2ccccc2s1)=N\O` belongs > 30 µM (inactive).

For the molecule `O=C1Nc2cc(C(=O)NCCCN3CCCC3)ccc2S/C1=C/c1ccccc1F`, the EC50 was > 30 µM (inactive). With `Cc1ccc2sc(N3CCN(CCNC(=O)c4ccco4)CC3)nc2c1C`, the EC50 was > 30 µM (inactive). For `COc1cccc(C(N)=O)c1`, the EC50 is > 30 µM (inactive). As to `CCCC(=O)Nc1nn(CC(C)C)c2nc3cc(C)ccc3cc12`, the EC50 was > 30 µM (inactive). In the case of `Cc1cc([N+](=O)[O-])c(C)cc1-c1ccc(/C=N/n2cnnc2)o1` it was > 30 µM (inactive); in that of `CC(=O)C(Sc1ccc2nnc(-c3ccc(F)cc3)n2n1)C(C)=O`, > 30 µM (inactive); in that of `COc1cccc(Nc2nc(-c3ccccc3)nc3ccccc23)c1`, > 30 µM (inactive).

Turning to `O=C(CN(Cc1cccs1)C(=O)CCC(=O)Nc1ccccn1)NCc1ccccc1`, the EC50 is > 30 µM (inactive). In the case of `CNc1nc(N)c([N+](=O)[O-])c(NCC2CCCO2)n1` (stereo unspecified) it was > 30 µM (inactive). In the case of `Cn1cc(S(=O)(=O)NCc2ccc(F)cc2)c(=O)n(C)c1=O` it was > 30 µM (inactive); in that of `N#Cc1cccc(-c2nnc(SCc3ccccc3C#N)o2)c1`, > 30 µM (inactive); in that of `CN1CCN(c2ccccc2NC(=O)c2ccc(Br)o2)CC1`, > 30 µM (inactive). To `O=C(CCSc1nnc(-c2ccncc2)o1)Nc1ccc(F)cc1` belongs > 30 µM (inactive); to `CCOc1cc(C2c3c(n[nH]c3C)C(=O)N2c2ccc(Br)cc2)ccc1O` (stereo unspecified), > 30 µM (inactive); to `CCN1CCc2c(sc(NC(=O)Cc3ccccc3)c2C(N)=O)C1`, > 30 µM (inactive). In the case of `O=C(/C=C/c1ccc2ccccc2c1)c1ccoc1`, the EC50 was > 30 µM (inactive). To `COc1cc(C2OCC3C(c4cc(OC)c(OC)c(OC)c4)OCC23)cc(OC)c1OC` (stereo unspecified) belongs > 30 µM (inactive); to `Cc1ccc2c(c1)cc1c(=O)n(CC(=O)NCCN3CCCC3)nc(C)n12`, > 30 µM (inactive); to `COc1ccc(-c2nn(-c3ccccc3)cc2/C=C(\C#N)S(=O)(=O)c2ccccc2)cc1OC`, > 30 µM (inactive). In the case of `Cc1csc2c(=O)n(CCO)c(=O)[nH]c12` it was > 30 µM (inactive); in that of `CCCn1nc(NC(=O)C(C)C)c2cc3cc(OC)ccc3nc21`, > 30 µM (inactive). As for `CCCN(CCC)CCCNc1ccc2nnc(-c3ccc(F)cc3)n2n1`, the EC50 is > 30 µM (inactive). In the case of `COCCOc1ccc(C(F)(F)F)cc1NC(=O)COC(=O)c1cc[n+]([O-])cc1` it was > 30 µM (inactive); in that of `CCCn1c(SCC(=O)Nc2ccc(Cl)cn2)nnc1C1CC1`, > 30 µM (inactive).

With `Cn1c(=O)c2[nH]c(CCCC(=O)O)nc2n(Cc2ccccc2)c1=S`, the EC50 is > 30 µM (inactive). In the case of `NC1=NC(=Nc2ccccc2)c2ccccc21` it was > 30 µM (inactive); in that of `CSc1nc2c(c(=O)[nH]1)C(c1ccccc1)C1=C(CC(C)(C)CC1=O)N2` (stereo unspecified), > 30 µM (inactive). As for `COc1cc(SC)ccc1C(=O)OCC(=O)NCCNC(=O)COC(=O)c1ccc(SC)cc1OC`, the EC50 is > 30 µM (inactive). In the case of `NC(=O)C1CCN(c2nc3c(S(=O)(=O)c4ccccc4)nnn3c3ccccc23)CC1` it was > 30 µM (inactive); in that of `CN(Cc1c(C(=O)N/N=C/c2cccc(F)c2)nnn1-c1nonc1N)c1ccccc1`, > 30 µM (inactive). In the case of `COc1ccc(-c2nn(-c3ccccc3)cc2/C=N/N2C(=O)CSC2=S)cc1` it was > 30 µM (inactive). In the case of `Cc1ccnc(NC(=O)c2ccc([N+](=O)[O-])o2)c1` it was > 30 µM (inactive); in that of `Cc1ccc(S(=O)(=O)CC(=O)c2cc3cccc(C)c3oc2=O)cc1`, > 30 µM (inactive); in that of `CC1(C)CC(=O)C2=C(C1)Nc1ccccc1NC2c1ccc(F)cc1` (stereo unspecified), > 30 µM (inactive). Regarding `CCCOc1ccc(-c2c(C(=O)N/N=C(\C)c3ccco3)nnn2-c2nonc2N)cc1`, the EC50 was > 30 µM (inactive). In the case of `CCc1ccc(CNC(=O)C2CCC(=O)N(CCc3ccc(Cl)cc3)C2)nc1` (stereo unspecified) it was > 30 µM (inactive); in that of `CCOC(=O)/C(C#N)=C/c1cn(CCC(=O)O)nc1-c1ccccc1`, > 30 µM (inactive); in that of `CC(=O)Oc1cc(C)cc2oc(=O)cc(-c3ccccc3)c12`, > 30 µM (inactive). In the case of `COc1cccc(C(=O)CSc2nccn2C)c1` it was > 30 µM (inactive).

`CN(C)S(=O)(=O)c1cc(NC(=O)COC(=O)Cc2ccc(Br)cc2)ccc1Cl`: the EC50 was > 30 µM (inactive). In the case of `O=C(O)c1ccccc1N/N=C\c1ccnc2ccccc12` it was > 30 µM (inactive). To `Cc1ccc(C(=O)N/N=C2\CCCc3ccccc32)c(C)c1` belongs > 30 µM (inactive).

As for `CC(C)N1CCc2c(sc(NC(=O)CCS(=O)(=O)c3ccccc3)c2C(N)=O)C1`, the EC50 was > 30 µM (inactive). In the case of `COc1cccc(C(=O)Nc2nnc(C(C)C)s2)c1` it was > 30 µM (inactive); in that of `OCCNc1nc(-c2cccnc2)nc2ccccc12`, > 30 µM (inactive); in that of `COc1cccc(C(=O)Nc2nc3ccccc3s2)c1`, > 30 µM (inactive). As for `CN(CCO)c1cc(N2CCC3(CC2)OCCO3)c2nonc2c1[N+](=O)[O-]`, the EC50 was > 30 µM (inactive). To `COc1ccc(OC)c(C(O)c2coc3ccc(O)c(CN(C)C)c23)c1` (stereo unspecified) belongs > 30 µM (inactive); to `CC1=C(C(=O)Nc2ccccc2F)C(c2cccs2)C2=C(CCCC2=O)N1` (stereo unspecified), > 30 µM (inactive); to `COC(=O)C1=C(C)N(Cc2ccccc2)C(=NCc2ccc(OC)cc2)N[C@H]1c1cccc(F)c1`, > 30 µM (inactive). As for `COc1cccc(C(=O)Nc2ccc(C(=O)NCC(C)C)cc2)c1`, the EC50 was > 30 µM (inactive). In the case of `CCn1c(SCC(=O)Nc2nccs2)nnc1C1CC1` it was > 30 µM (inactive); in that of `CS(=O)(=O)N(Cc1ccccc1)c1ccc(C(=O)Nc2ccccc2Sc2ccccc2)cc1`, > 30 µM (inactive); in that of `N#Cc1c(-c2ccccc2)nc(SCC(=O)Nc2ccc(OC(F)(F)Cl)cc2)[nH]c1=O`, > 30 µM (inactive). In the case of `COc1ccc2nc(C)cc(N3CCOCC3)c2c1` it was > 30 µM (inactive). To `COC(=O)c1cn(NC(=O)c2cccnc2)c(=O)c2ccccc12` belongs > 30 µM (inactive). As to `COc1ccc(C(=O)O/N=C(\N)c2ccccn2)cc1`, the EC50 is 15.5 µM (active). To `COc1ccc(C(=O)O/N=C(\C)c2ccccc2)cc1` belongs 24 µM (active); to `CSc1nc(N)c2c3c(sc2n1)CN(C)CC3`, > 30 µM (inactive). In the case of `COCCn1c(SCC(=O)Nc2ccc(Cl)c(S(=O)(=O)N(C)C)c2)nc2ccccc21` it was > 30 µM (inactive); in that of `Cc1ccc(-c2nc(Nc3cccc(O)c3)c3ccccc3n2)cc1`, > 30 µM (inactive). Consider `O=C(N/N=C/c1ccc(-c2ccc(Cl)c(C(=O)O)c2)o1)c1cc2c(ccc3ccccc32)o1`, for which the EC50 is > 30 µM (inactive). In the case of `Cc1[nH]nc2c1C(c1cccs1)C1=C(CCCC1=O)N2` (stereo unspecified), the EC50 was > 30 µM (inactive). To `O=C(COc1ccccc1[N+](=O)[O-])N/N=C/c1ccccn1` belongs > 30 µM (inactive). `Nc1nc(NCCO)nc(NCC2CCCO2)c1[N+](=O)[O-]` (stereo unspecified): the EC50 is > 30 µM (inactive).

Consider `N#CCCn1cc(/C=N/O)c(-c2cccc([N+](=O)[O-])c2)n1`, for which the EC50 is > 30 µM (inactive). Turning to `NNC(=O)CNC(=O)c1ccc(F)cc1`, the EC50 was > 30 µM (inactive).

As to `N#Cc1ccc(CSc2nnc(-c3ccncc3)o2)cc1`, the EC50 is > 30 µM (inactive). On to `O=c1c2[nH]c3ccccc3c2ncn1C1CCCCC1`, for which the EC50 was > 30 µM (inactive).

`CCCc1cc(=O)[nH]c(SCCOc2ccc(OCC)cc2)n1`: the EC50 is > 30 µM (inactive). In the case of `COc1cccc2c1cc1c(=O)n(CC(=O)NCCCc3ccccc3)nc(C)n12` it was > 30 µM (inactive); in that of `CCSc1nc2sc3c(c2c(=O)n1-c1ccccc1)CCN(C)C3`, > 30 µM (inactive). To `c1ccc(OCCCn2nnc(-c3ccncc3)n2)cc1` belongs > 30 µM (inactive). To `CN(C)CCCNc1ccc(-c2cc(Nc3cccc(Cl)c3)ncn2)cn1` belongs > 30 µM (inactive); to `COc1cc(/C=C2/SC(=Nc3ccc(O)cc3)NC2=O)ccc1O`, > 30 µM (inactive); to `Cc1ccc(C(=O)O/N=C(\N)c2ccccn2)c(C)c1`, 17.6 µM (active).

Turning to `Cc1cccc(OCc2nnc(SCC(=O)Nc3sc(C)c(C)c3C#N)n2C)c1`, the EC50 was > 30 µM (inactive). To `NS(=O)(=O)c1ccc(CCNC(=O)CSc2nc3ccsc3c(=O)n2C2CC2)cc1` belongs > 30 µM (inactive); to `Cc1ccc2nc3c(cc2c1)c(NC(=O)c1ccccn1)nn3CC(C)C`, > 30 µM (inactive). In the case of `N#Cc1c(N)n(-c2cccc(O)c2)c2nc3ccccc3nc12` it was > 30 µM (inactive); in that of `CCOc1ccc(/C=N/Nc2ccccn2)cc1OC`, > 30 µM (inactive). To `CC(C)N1C(=O)N(c2ccc(Cl)cc2)C(C)(O)CC1(C)C` (stereo unspecified) belongs > 30 µM (inactive). With `COc1ccc(C(=O)c2sc(Nc3ccccc3)nc2C)cc1`, the EC50 was > 30 µM (inactive). To `CCCc1cc(O)c2c(C)cc(=O)oc2c1` belongs > 30 µM (inactive); to `Nc1nc(NCCc2ccccc2)nc(NCCO)c1[N+](=O)[O-]`, > 30 µM (inactive). With `CN(C)c1ccc(C(=O)NN2C(=O)c3ccccc3C2=O)cc1`, the EC50 was > 30 µM (inactive). To `CCNC(=S)Nc1ccc2cn[nH]c2c1` belongs > 30 µM (inactive).

`CCc1ccc(/C=N/NC(=O)c2nnn(-c3nonc3N)c2CN2CCc3ccccc32)cc1`: the EC50 was > 30 µM (inactive).

For the molecule `CCOC(=O)CCCSc1nnc(CCCCCN2C(=O)c3cccc4cccc(c34)C2=O)o1`, the EC50 is > 30 µM (inactive).
